The record followed here is PubChem BioAssay AID504329 (Southern Research Specialized Biocontainment Screening …, 2011).

About 1,000 (0.29%) of roughly 340,000 compounds were called active. These entries were drawn from the full list. Results with a measured potency or affinity are listed apart. Values without a mark were called inactive. No stated cut-off is given here; in the data, inconclusive means inhibition above about 27% without an active follow-up result; inactive means below that.

The nature of the assay: H1N1 influenza NS1A inhibitors, functional cell based assay (AID 504329). Conditions: percent inhibition, at 12.5 µM, stronger effect = higher value.
As to `CCOC(=O)C1(C(=O)OCC)NC(=O)CC1C` (stereo not given), the inhibition (as a rule, the relative decrease from the control value, in per cent) is 1.41%.

For `NNC(=O)c1cc(-c2cccs2)nc2ccccc12`, the inhibition is 25.3%.

`C/C(=N\NC(=O)c1cc(C)nc2ccccc12)c1ccco1`: the inhibition was -1.27%.

Turning to `C/C(=N\NC(=O)c1cc(C)nc2ccccc12)c1ccncc1`, the inhibition was 7.15%.

With `O=C(N/N=C/c1ccc2ncccc2c1)c1cc(-c2cccs2)nc2ccccc12`, the inhibition is -4.78%.

As for `COc1ccc(CC(=O)Nc2nc(-c3ccncc3)cs2)cc1`, the inhibition is 3.49%.

As for `O=C(Oc1ccc(/C=N/NC(=O)c2ccccc2O)cc1)c1ccccc1`, the inhibition is 1.64%.

For `Cc1nn(-c2ccccc2)c(N2CCCC2)c1/C=N/NC(=O)c1ccccc1O`, the inhibition was -10.1%.

For the compound `CCOC(=O)C1CCCN(C(=O)C2CCN(Cc3nc(-c4ccc(Cl)cc4)oc3C)CC2)C1` (stereo not given), the inhibition was -0.69%.

Regarding `COC(=O)c1ccc(COc2ncnc3ccccc23)o1`, the inhibition was 2.36%.

Turning to `CC1=C/C(=C(/c2ccc(O)c(C)c2)c2ccccc2S(=O)(=O)O)C=CC1=O`, the inhibition is 12.6%.

Take `CC1=C/C(=C(\c2ccc(O)c(C)c2)c2ccccc2S(=O)(=O)O)C=CC1=O`: the inhibition is -2.96%.

In the case of `O=[N+]([O-])c1ccc([N+](=O)[O-])c(Nc2ccc(N3CCOCC3)cc2)c1`, the inhibition is -0.167%.

On to `O=[N+]([O-])c1ccc(N2CCOCC2)c([N+](=O)[O-])c1`, for which the inhibition is 4.03%.

With `NC(=O)c1ccccc1N/C=C/C(=O)c1ccccc1`, the inhibition was 1.83%.

As for `COc1ccc(Cn2c(=O)[nH]c3cc(C(=O)N4CCN(c5ccc(OC)cc5)CC4)ccc3c2=O)cc1`, the inhibition was -8.57%.

Regarding `Cc1ccc(NC(=O)COC(=O)Cn2ccc(C(F)(F)F)n2)cc1Cl`, the inhibition was 0.4%.

For `CN=c1scc(-c2ccco2)n1/N=C/c1ccc(O)c(O)c1`, the inhibition is 19.1%.

Consider `CCN=c1scc(-c2ccco2)n1/N=C/c1ccc(OC)c(O)c1`, for which the inhibition was 28.8%.

Turning to `CN(CC(=O)Nc1ccccc1Cl)C(=O)C1CCN(C(=O)c2ccc(F)cc2)CC1`, the inhibition was -9.67%.

As for `Cc1cc(C(=O)Nc2cccc(S(=O)(=O)N3CCOCC3)c2)c2ccccc2n1`, the inhibition is -7.61%.

As for `O=C(Cc1ccccc1)N/N=C/c1cc(Br)cc(Br)c1O`, the inhibition was -3.61%.

Consider `COc1ccc(Br)cc1/C=N/NC(=O)C[n+]1ccccc1`, for which the inhibition was -3.17%.

Regarding `O=C(C[n+]1ccccc1)N/N=C/c1cc(Br)ccc1F`, the inhibition was 2.1%.

As for `O=C(C[n+]1ccccc1)N/N=C/c1ccc(Br)cc1`, the inhibition is 3.75%.

For the compound `O=S(=O)(NN1CCOCC1)c1ccc(Br)cc1`, the inhibition is -5.55%.

As for `COc1ccc(/C=N/NC(=O)C2c3ccccc3-c3ccccc32)cc1`, the inhibition is 1.63%.

With `CCNC(=S)NNC(=O)c1ccncc1`, the inhibition was -6.57%.

For `O=C(NNC(=O)C1CC=CCC1)c1ccccc1Cl` (stereo not given), the inhibition is -13.4%.

For `Cc1ccccc1SCC(=O)NNC(=O)c1ccccc1O`, the inhibition is -9.27%.

Consider `COc1ccc(/C=C2/C(=O)NC(=S)N(C3CC3)C2=O)cc1CN1C(=O)c2ccccc2C1=O`, for which the inhibition is -5.91%.

In the case of `Cc1ccc(/C=C2\C(=O)NC(=S)N(c3ccccc3F)C2=O)s1`, the inhibition was -6.98%.

`CCOC(=O)C1CCN(/C=C2\C(=O)NC(=S)N(CC)C2=O)CC1`: the inhibition is 1.72%.

For `O=C(NNC(=O)c1ccccc1Cl)c1ccccc1Cl`, the inhibition was -1.97%.

Regarding `O=C1/C(=C/c2cccs2)NC(=S)N1C1CC1`, the inhibition was 25.9%.

In the case of `Cc1cccc(NC(=O)COc2ccc(/C=N\n3cnnc3)cc2)c1`, the inhibition is -2.09%.

Take `CS(=O)(=O)N1CCN(C(=O)Cc2ccc(Br)cc2)CC1`: the inhibition is -21.4%.

As to `O=C(O)/C=C/c1cn(-c2ccccc2)nc1-c1ccccc1`, the inhibition is -7.13%.

As to `CCOc1ccc(C(C(=O)NC2CCCCC2)N(C(=O)c2ccccn2)c2cccnc2)cc1` (stereo not given), the inhibition is -3.97%.

For the compound `CCCCCCCCNc1nc(Cl)nc(NCc2ccco2)n1`, the inhibition is -0.33%.

On to `O=C(O)c1ccccc1NS(=O)(=O)c1cccc2nsnc12`, for which the inhibition is -1.24%.

As for `O=C(N/N=C/c1c(O)n(C2CCCCC2)c(=S)[nH]c1=O)c1ccccc1O`, the inhibition was -5.43%.

Consider `O=C(NNC(=S)NC1CCCCC1)c1ccccc1O`, for which the inhibition is 5.32%.

With `Cn1nccc1C(=O)Nc1sc2c(c1C(N)=O)CCCC2`, the inhibition was -3.24%.

Consider `CN1CCN(Cc2cc(Cl)c3cccnc3c2OC(=O)c2cccs2)CC1`, for which the inhibition was -0.27%.

Regarding `Oc1ccc(CNc2ccccc2)c2cccnc12`, the inhibition was 10.6%.

For `O=C(Oc1c(CN2CCOCC2)cc(Cl)c2cccnc12)c1ccc(F)cc1`, the inhibition is 5.6%.

In the case of `Oc1ccc(CNc2ccccc2F)c2cccnc12`, the inhibition was 12.8%.

As to `O=c1oc2ccccc2c(O)c1Cc1cc(Cl)c2cccnc2c1O`, the inhibition is -5.95%.

`Oc1ccc(CNc2ccc(F)cc2)c2cccnc12`: the inhibition was 28.1%.

As for `Oc1c(I)cc(Cl)c2cccnc12`, the inhibition was -16.7%.

`Oc1cc2c(cc1CN1CCc3ccccc3C1)OCO2`: the inhibition is 13.1%.

Consider `CC(=O)OCC(=O)c1ccc2ccn(C(C)=O)c2c1`, for which the inhibition was 2.53%.

As to `c1ccc(CN(Cc2cccs2)C(c2cccs2)c2nnnn2C2CCCC2)cc1` (stereo not given), the inhibition is 4.12%.

`CSc1cc(-c2ccc(Cl)cc2)c(C(=O)N2CCCC2)s1`: the inhibition is -3.23%.

Regarding `O=S(=O)(c1cc(F)ccc1F)N1CCN(C2CCCCC2)CC1`, the inhibition was 0.25%.

Consider `Cn1c(=Nc2ccccc2)sc2ccccc21`, for which the inhibition is 9.39%.

On to `COc1ccc(N=c2sc3ccccc3n2C)cc1`, for which the inhibition is 1.52%.

As for `O=C(COC(=O)/C=C/c1cccc(Cl)c1)NC1CCCC1`, the inhibition is -4.83%.

With `CC(C)(C)c1ccc(-c2n[nH]c(=S)n2CC2CCCO2)cc1` (stereo not given), the inhibition is 3.44%.

Take `Cc1ccc(C2=NOC(=O)/C2=C\C=C\c2ccccc2)cc1`: the inhibition was -3.38%.

For the compound `O=C/C=C/c1ccccc1`, the inhibition was 2.7%.

With `CC1=C(C)N(C)[C@H](c2ccccc2Br)[C@H](O)C1=O`, the inhibition is -9.31%.

Take `O=C(CSc1nnc(-c2cccnc2)n1Cc1ccccc1)N1CCOCC1`: the inhibition was 0.45%.

Regarding `Cc1ccc(Nc2nc(-c3c(C)nc4ncccn34)cs2)cc1`, the inhibition was -0.31%.

In the case of `Cc1nc2ncccn2c1-c1csc(Nc2ccc(O)cc2)n1`, the inhibition is 5.22%.

For `S=C(NCc1ccco1)Nc1ccc(Cl)cc1Cl`, the inhibition was 0.07%.

In the case of `Cc1nc2ccccc2c(=O)n1CCCN1CCOCC1`, the inhibition is -0.85%.

Consider `N=c1n(CCN2CCOCC2)c2ccccc2n1CC(=O)c1cccc([N+](=O)[O-])c1`, for which the inhibition was 0.36%.

For `CCc1cc2c(=O)[nH]c(-c3ccncc3)nc2s1`, the inhibition is -1.62%.

As to `O=c1[nH]c(-c2ccccn2)nc2sc(-c3ccccc3)cc12`, the inhibition is 1.57%.

On to `COC(=O)c1cc(NS(=O)(=O)c2ccc(NC(C)=O)cc2)ccc1Cl`, for which the inhibition is 10.8%.

For `CCCCNC(=S)N/N=C/c1cccc(OCC)c1O`, the inhibition was -0.5%.

`S=C(NCCN1CCOCC1)N/N=C/c1ccccc1`: the inhibition is 4.1%.

For the compound `COc1cc(/C=N/NC(=S)NCCN2CCOCC2)cc(OC)c1OC`, the inhibition was -0.84%.

Regarding `COc1cc(OC)c(OC)cc1/C=N/NC(=S)NCCN1CCOCC1`, the inhibition is -3.02%.

On to `O=C(NCCCN1CCOCC1)C(=O)N/N=C/c1cccc2ccccc12`, for which the inhibition is -23.6%.

Turning to `Oc1cccc(/C=N/NC(=S)NCCN2CCOCC2)c1O`, the inhibition was -11.6%.

`O=C(NCCCN1CCOCC1)C(=O)N/N=C/c1ccccc1Cl`: the inhibition is -2.62%.

Turning to `COc1cc(/C=N/NC(=S)NCCN2CCOCC2)ccc1O`, the inhibition is -6.09%.

Regarding `N#C/C(=C\Nc1ccc(Cl)cc1)S(=O)(=O)c1ccccn1`, the inhibition is -7.92%.

As for `Cc1ccc2nc(SCC(=O)Nc3cccc([N+](=O)[O-])c3)[nH]c2c1`, the inhibition was 4.1%.

On to `CCOC(=O)C1=C(C)C(c2ccccc2O)NC(=O)N1` (stereo not given), for which the inhibition is -4.1%.

Regarding `CCCOc1ccc(-c2nc(OCC)c3ccccc3n2)cc1`, the inhibition was -12.4%.

Consider `COc1cc2c(cc1OC)C(c1ccsc1)CC(=O)N2` (stereo not given), for which the inhibition is 2.33%.

`O=C(O)c1ccccc1Nc1ccnc(Cl)n1`: the inhibition was 4.77%.

For `O=C(O)c1ccccc1Nc1ccccc1C(=O)O`, the inhibition is 5.1%.

Regarding `CCOC(=O)N1CCC(=C(C#N)C(=O)Nc2cc(OC)ccc2OC)CC1`, the inhibition is 7.42%.

For `COc1ccccc1-c1nc(SCC(=O)Nc2ccccc2F)n[nH]1`, the inhibition is -2.78%.

As to `COc1ccccc1NC(=O)CSc1n[nH]c(-c2cccnc2)n1`, the inhibition was 2.96%.

As for `Cc1nc(SCC(=O)Nc2cccc(Cl)c2)n[nH]1`, the inhibition is -19.4%.

On to `O=C(CSc1n[nH]c(-c2cccnc2)n1)Nc1cccc(Cl)c1`, for which the inhibition is 0.29%.

For the compound `O=C(CSc1n[nH]c(-c2cccnc2)n1)Nc1ccccc1`, the inhibition is -8.39%.

For `O=C(CSc1n[nH]c(-c2ccncc2)n1)Nc1ccccc1`, the inhibition was -1.24%.

With `O=C(CSc1n[nH]c(-c2ccco2)n1)Nc1ccccc1F`, the inhibition is 2.4%.

Regarding `COc1ccccc1NC(=O)CSc1n[nH]c(-c2ccco2)n1`, the inhibition was -13%.

For the compound `CCOC(=O)c1c(C)[nH]c(C)c1S(=O)(=O)N(C)CC(=O)Nc1ccccc1F`, the inhibition is -8.93%.

On to `COc1ccc(OC2C(=O)N(CCc3ccc(OC)c(OC)c3)C2c2ccc3c(c2)OCO3)cc1` (stereo not given), for which the inhibition was 22.8%.

With `Cc1cc(C)cc(OCC(O)Cn2nc(C)cc2C)c1` (stereo not given), the inhibition is -5.82%.

With `CC(C)Cc1nc(Cl)c(C#N)c2c1CCCC2`, the inhibition is 0.11%.
